Consider 18 compounds from PubChem BioAssay (NCATS).

Inconclusive results are not listed. Activity calls are given as the source filed them. Calls follow the shape of the dose curve; as a rule, active = well fitted inhibition curve with a large enough effect; inconclusive = small, poorly fitted or top-dose-only effect; inactive = flat fitted curve, though single readings scatter.

This test is described as follows: qHTS profiling for inhibitors of Plasmodium falciparum proliferation (AID 504749).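 Also: 0% = DMSO vehicle and full inhibition = artemisinin control; nearly all actives have a fitted effect of over 60% in size.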 The following applies: P. falciparum in erythrocytes, SYBR Green DNA, 72 h; at 28.7 µM (top of the series); parasite line A. The gist of the method: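 SYBR Green fluorescence (ex 485 nm, em 535 nm) reports parasite DNA after 72 h compound exposure of infected red cells at 0.3% parasitemia, 2.5% hematocrit; signal normalized to 0.29 uM artemisinin and vehicle wells.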
For orientation: In qHTS, concentration-response curves come from the screen itself.
Consider `O=C(OCCN1CCCCC1)C(O)(c1ccccc1)c1ccccc1`, for which the activity, negative = inhibition is 8.26% (inactive).

As to `CC(N)Cc1ccc(O)cc1` (stereo not drawn), the activity, negative = inhibition is -0.875% (inactive).

On to `CC(=O)OC1CN2CCC1CC2` (stereo not drawn), for which the activity, negative = inhibition was -1.93% (inactive).

On to `COc1ccc(OC)c(C(O)C(C)N)c1` (stereo not drawn), for which the activity, negative = inhibition is 12.5% (inactive).

With `FC(F)OC(F)(F)C(F)Cl` (stereo not drawn), the activity, negative = inhibition was 10.8% (inactive).

In the case of `C[C@]12CCC(=O)C[C@@H]1CC[C@@H]1[C@@H]2CC[C@]2(C)[C@@H](O)CC[C@@H]12`, the activity, negative = inhibition was -12.4% (inactive).

As to `O=C(CCl)c1ccc(Oc2ccc(C(=O)CCl)cc2)cc1`, the activity, negative = inhibition was 5.66% (inactive).

As to `COc1ccc2c3c1O[C@H]1C(=O)CC[C@H]4[C@@H](C2)N(C)CC[C@]314`, the activity, negative = inhibition is 0.497% (inactive).

Turning to `ClC1C(Cl)C(Cl)C(Cl)C(Cl)C1Cl` (stereo not drawn), the activity, negative = inhibition was 10.1% (inactive).

In the case of `CC(C)(O)C1C2OC(=O)C1C1(O)CC3OC34C(=O)OC2C14C` (stereo not drawn), the activity, negative = inhibition was 13.7% (inactive).

Regarding `CCC1(c2ccccc2)C(=O)NC(=O)N(C)C1=O` (stereo not drawn), the activity, negative = inhibition was 3.95% (inactive).

As for `S=C=S`, the activity, negative = inhibition was 2.86% (inactive).

Consider `O=C(CS(=O)C(c1ccccc1)c1ccccc1)NO` (stereo not drawn), for which the activity, negative = inhibition was -13.7% (inactive).

For `CCC(N)Cc1c[nH]c2ccccc12` (stereo not drawn), the activity, negative = inhibition was -18.9% (inactive).

On to `CCOc1ccc2c3c1O[C@H]1[C@@H](O)C=C[C@H]4[C@@H](C2)N(C)CC[C@@]341`, for which the activity, negative = inhibition was 0.925% (inactive).

For `CCC1(CC)C(=O)NC(=O)N(C)C1=O`, the activity, negative = inhibition was 7.69% (inactive).

Take `CCC(C)(S(=O)(=O)CC)S(=O)(=O)CC`: the activity, negative = inhibition was 9.02% (inactive).

For the compound `CCC1(c2ccccc2)C(=O)NC(=O)N(C(=O)c2ccccc2)C1=O` (stereo not drawn), the activity, negative = inhibition is -16% (inactive).
